Values without a mark were called inactive.

The assay deals with Aedes aegypti larvae. In words: larval motility relative to same well at 0 h (fraction); higher = more motile (less active compound), active = 0.4 or less. Particulars: 10 µM; 24 h. The gist of the method:
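Each 96-well plate held about 10 Aedes aegypti larvae per well in 100 µL, along with solvent and larvicide control wells. Compounds were present at 10 µM with 1% v/v DMSO, and INVAPP recorded 200-frame movies at 100 ms intervals at 0, 2 and 24 h. Relative motility divides each well's score by its baseline score from the first recording, with the median taken across independent larval batches, of which there were three.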
Take `NC(=O)C(c1ccccc1)(c1ccccc1)[C@H]1CCCN(CCc2ccc3c(c2)CCO3)C1`: the larval motility is 0.78.
The value for `CC(C)Nc1ncnc2c1cnn2-c1ccc(Cl)cc1` was 0.773; that for `O=C(NC(=O)N1CCCc2ccccc21)c1cccc(Cl)c1` was 1.04.
In the case of `Cc1nc2ccc(Cl)cc2c(-c2ccccc2)c1CC(=O)O` it was 1.02; in that of `O=C(CCCC(F)(F)F)N1CCC(c2nc(-c3nccs3)no2)CC1`, 1.08; in that of `CNC(=O)C1O[C@@H](n2cnc3c(NCc4cccc(I)c4)nc(Cl)nc32)[C@H](O)[C@@H]1O` (some centres undefined), 0.817.
In the case of `O=C(NO)C1(CS(=O)(=O)c2ccc(Oc3ccc(Cl)cc3)cc2)CCOCC1` it was 1.04; in that of `Cn1cc(NC(=O)c2cc(NC(=O)c3ccc(/C=C/c4cnc5ccccc5c4)cc3)cn2C)cc1C(=O)NCCN1CCOCC1`, 0.773; in that of `CN(Cc1ccc(C(C)(C)C)cc1)Cc1cccc2ccccc12`, 0.64.
In the case of `COc1ccc(-n2cnc3cc(NCc4ccco4)ccc32)cc1`, the larval motility was 1.63.
In the case of `NC(=S)N/N=C/c1ncccc1N` it was 0.773.
The value for `Oc1cc(-c2cccc3ccccc23)[nH]n1` was 0.554; that for `C=CCN(C(=O)OCc1ccc([N+](=O)[O-])cc1)C1CCN(CC[C@](C)(CN(C)S(=O)(=O)c2ccccc2)c2ccccc2)CC1` was 0.852.
For `O=C(NC(=O)N1CCCc2ccccc21)c1ccc(Cl)cc1Cl`, the larval motility was 0.89.
With `CSC[C@H]1CN(Cc2c[nH]c3c(N)ncnc23)C[C@@H]1O`, the larval motility is 0.589.
In the case of `NC(=O)c1ccccc1NC(=O)c1ccc(C(=O)Nc2ccccc2C(N)=O)cc1` it was 0.755.
For `O=C(CSc1nnc(Br)n1-c1ccc(C2CC2)c2ccccc12)Nc1ccc(C(=O)O)cc1Cl`, the larval motility was 0.894.
In the case of `CCNC(=O)Nc1cc2c(-c3ccnc(C)c3)ccc(CNC(=O)OC)c2cn1`, the larval motility was 0.931.
As to `N#Cc1c(F)c(Cl)c(NCc2ccccc2)c(C#N)c1F`, the larval motility was 0.978.
In the case of `CN(O)C(=O)c1cc2c(CN3CCC[C@H]3C(N)=O)cn(Cc3ccc(F)cc3)c2cn1` it was 1.08; in that of `NNC(=O)c1ccncc1`, 0.744; in that of `O=S(=O)(Nc1ccccc1)c1ccc(NC(=S)Nc2ccccc2)cc1`, 0.792.
With `CNc1nc(=O)[nH]cc1F`, the larval motility is 0.909.
As to `CC(C)N(c1cc(-c2ccccc2)sc1C(=O)O)C(=O)[C@H]1CC[C@H](C)CC1`, the larval motility is 0.742.
In the case of `Nc1nc(O)c2ncn(COCCO)c2n1`, the larval motility is 0.823.
With `CN(C(=O)C1(c2ccc(Cl)cc2)CCC1)c1ccccc1`, the larval motility was 1.21.
The value for `Cc1ccc(NC(=O)c2ccc(CN3CCN(C)CC3)cc2)cc1Nc1nccc(-c2cccnc2)n1` was 0.702; that for `CC(C)Oc1ccc(-n2cnc3cc(/C=C\c4ccc(C(C)(C)O)cc4)ccc32)cc1` was 1.03; that for `COc1ccc(OCc2ccc(COc3c(Cl)cccc3Cl)cc2)c(Cl)c1` was 1.03.
The value for `CCCCCCCCC(CP(=O)(O)C(C)N)C(=O)O` (centres undefined) was 1.09; that for `COCCn1cnc2c(=O)[nH]c(Nc3ccccc3)nc21` was 0.552.
The value for `COc1nc2ccc(Br)cc2cc1[C@@H](c1ccccc1)[C@@](O)(CCN(C)C)c1cccc2ccccc12` was 0.679; that for `O=C(Nc1ccc(Cl)c(C(F)(F)F)c1)C(CCCl)C(=O)Nc1ccc(Cl)c(C(F)(F)F)c1` was 0.397 (active); that for `O=[N+]([O-])/C(Br)=C/c1ccc(Br)o1` was 0.796.
`Cc1ccc(Oc2ccccc2-c2csc(NC3=NCCCN3)n2)c(C)c1`: the larval motility was 0.786.
In the case of `Cc1c(OCC(F)(F)F)ccnc1CS(=O)c1nc2ccccc2[nH]1` (centres undefined), the larval motility is 1.38.
As for `O=S(=O)(NCB(O)O)c1cc2c(Cl)ccc(Cl)c2s1`, the larval motility was 0.742.
Regarding `Nc1cnn(C2OC(CO)C(O)C2O)c(=O)n1` (centres undefined), the larval motility was 1.33.
The value for `C[C@@H](O)[C@H](N)C(=O)NS(=O)(=O)c1cccc(-c2ccc3[nH]ncc3c2)c1` was 0.913.

The record behind these values is the supplement of paper PMC8540655.
